Data published in PubChem BioAssay (NCI).
Where “and” joins values, the source holds several entries; their conditions need not be identical. Equal values may be shown once. This is part of a sample that, as a whole, favours compounds with a hit. Of some 79,000 tested, about 15% had one in any assay. Some compounds were tested as several samples or in several runs, with calls that do not always agree. Calls of active or inactive are those of the source. Rule as the data show it: active = growth inhibition above about 70%; inactive = the rest.

Experiments:
[1] = NCI Yeast Anticancer Drug Screen. Data for the rad50 strain (AID 155);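 also: 0% = growth of vehicle-only cultures of the same strain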; conditions: S. cerevisiae rad50 strain growth inhibition; at 50.0 µM; stronger effect = higher value
How it was run: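 Growth of the mutant yeast was measured after compound exposure and referenced to vehicle-treated cultures.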

[2] = NCI Yeast Anticancer Drug Screen. Data for the mec2-1 strain (AID 157); conditions: S. cerevisiae mec2-1 strain, at 50.0 µM, stronger effect = higher value
How it was run: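 Compounds were applied to mec2-1 yeast cells. Their growth was then compared with that of vehicle-treated cultures to give growth inhibition.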

[3] = NCI Yeast Anticancer Drug Screen. Data for the sgs1 mgt1 strain (AID 161);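 also: 0% = growth of cultures given vehicle only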; conditions: S. cerevisiae sgs1 mgt1 strain, at 50.0 µM, stronger effect = higher value
How it was run: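 Compounds are added to genetically altered yeast, and growth is compared with cultures given vehicle alone to give percent inhibition.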

[4] = NCI Yeast Anticancer Drug Screen. Data for the cln2 rad14 strain (AID 165);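 also: 0% = growth equal to vehicle treated cultures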; conditions: S. cerevisiae cln2 rad14 strain, at 50.0 µM, stronger effect = higher value
How it was run: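 Strain: cln2 rad14 yeast, altered in cell cycle control and DNA damage repair. Read-out: growth inhibition vs vehicle.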

[5] = NCI Yeast Anticancer Drug Screen. Data for the bub3 strain (AID 167); conditions: S. cerevisiae bub3 mutant strain, at 50.0 µM, stronger effect = higher value
How it was run: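 Whole-cell yeast assay. The mutant strain was incubated with compounds, and growth inhibition was determined by comparison with vehicle-treated cells.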

[6] = NCI Yeast Anticancer Drug Screen. Data for the mlh1 rad18 strain (AID 175); conditions: S. cerevisiae mlh1 rad18 strain growth inhibition; at 50.0 µM; stronger effect = higher value
How it was run: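 A repair-deficient yeast strain is exposed to test compound, and growth is scored relative to vehicle-treated controls.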

Measured: growth inhibition

CC(F)C(N)C(=O)O (stereo unspecified)
inactive: [1] -7.9% | [2] -3.65% | [3] -7.75% | [4] -1.7% | [5] -0.1% | [6] -11.9%

O=[N+]([O-])c1cc(/C=N\NC(=S)NC2CN3CCC2CC3)ccc1Cl (stereo unspecified)
inactive: [1] 22.5% | [2] -24.1% | [3] 1.85% | [4] 0.15% | [5] 4.8% | [6] 2.4%

ClCCCBr
inactive: [1] 29.2% | [2] -7.35% | [3] -10.8% | [4] 13.3% | [5] 24.4% | [6] 21.9%

N.N.N.N.N#N.N#N.[Cl-].[Os+6]
inactive: [1] -25.4% | [2] -24.1% | [3] -34.6% | [4] -7.95% | [5] -35.4% | [6] -39%

CC1([N+](=O)[O-])COP(=O)(OP2(=O)OCC(C)([N+](=O)[O-])CO2)OC1 (stereo unspecified)
inactive: [1] 29.8% | [2] 10.2% | [3] 28.9% | [4] 26.6% | [5] 3.85% | [6] 20%

CCNC(=S)S
inactive: [1] -7.35% | [2] -8.4% | [3] -13.1% | [4] -0.6% | [5] -2.25% | [6] -3.75%

CCOC(=O)NP(=O)(Nc1ccccc1)Nc1ccccc1
inactive: [1] 21.2% | [2] -8.05% | [3] -3.5% | [4] 5.7% | [5] -5.1% | [6] -5%

NC(Cc1cnc[nH]1)C(=O)NC(Cc1cnc[nH]1)C(=O)O (stereo unspecified)
inactive: [1] -5.1% | [2] 9% | [3] -1.5% | [4] 10.6% | [5] 4.45% | [6] 7.6%

CC1(CCN)COC(c2ccccc2)(c2ccccc2)OC1 (tested in a mixture with another compound)
inactive: [1] 20.1% | [2] 4.15% | [3] -0.7% | [4] 31.4% | [5] 10.2% | [6] 43.2%

CC[C@@]1(O)C(=O)OCc2c1cc1n(c2=O)Cc2c-1nc1ccccc1c2C=Nc1ccc(N[C@@H]2c3cc4c(cc3[C@@H](c3cc(OC)c(O)c(OC)c3)[C@H]3C(=O)OC[C@@H]32)OCO4)cc1
54% (inactive) and 77.9% (active): [4]
50.3% (inactive) and 83.3% (active): [5]
46% (inactive) and 81.2% (active): [6]
active: [2] 71.6% and 76.7%
49.7% (inactive) and 82.5% (active): [1]
69.9% (inactive) and 80.4% (active): [3]

COC1=CCC2=C(CC[C@H]3[C@H]2CCP3C)C1 (stereo partly specified)
inactive: [1] 8.65% | [2] -10.8% | [3] -7.85% | [4] -17.9% | [5] 0.9% | [6] 5.25%
